Most compounds without a hit are left out; they make up all but 10% or so of the library.
PNC inhibitor: inhibitors of perinucleolar compartment assembly. AID 2417. actives 3.1% (n = 140,000). PC3M PTB-GFP, PNC prevalence imaging, 16 h; stronger effect = lower value. activity change (PNC), negative = inhibition, % at 10 µM;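 active = readout at or below -70, meaning at least 70% loss of cells showing the perinucleolar compartment, a nuclear body marking cancer cells; inconclusive = readout between -30 and a set limit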;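 also: plate controls were DMSO wells for no effect and camptothecin positive control wells for full effect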
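Read-out is percentage of cells bearing a perinucleolar compartment, from automated 20x imaging of fixed, Hoechst-stained PC3M PTB-GFP cells. Cells were seeded 4 h, then exposed 16 h to compound (23 nl of library stock) in duplicate plates.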
HPGD block: inhibitors of human 15-hydroxyprostaglandin dehydrogenase (HPGD); P15428; purified HPGD, NADH fluorescence kinetic, PGE2 substrate; Potency, µM, for the others: top-dose activity change, negative = inhibition, hits mostly inhibitors; actives 4.3% (n = 150,000); AID 894; active = well fitted inhibition curve with a large enough effect, not every such curve was filed as active; inconclusive = small, poorly fitted or top-dose-only effect, or another doubt; inactive = no such curve, though single readings can be large or run the other way; also: potency is read from the fitted curve at half-maximal effect
Target sequence (P15428 whole entry, looked up): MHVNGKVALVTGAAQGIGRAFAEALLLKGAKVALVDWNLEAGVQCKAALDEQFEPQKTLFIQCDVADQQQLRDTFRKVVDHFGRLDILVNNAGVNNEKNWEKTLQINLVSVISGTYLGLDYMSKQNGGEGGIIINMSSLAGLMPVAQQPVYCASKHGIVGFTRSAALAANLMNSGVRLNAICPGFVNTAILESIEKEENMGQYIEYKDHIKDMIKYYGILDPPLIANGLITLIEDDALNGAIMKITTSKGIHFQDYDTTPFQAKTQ
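20 nM HPGD preincubated 15 min at room temperature with compound in 50 mM Tris-HCl pH 8, 0.01% Tween 20. Started with 1 mM NAD+ and 30 uM prostaglandin E2; NADH fluorescence (360/450 nm) read 5 times over 30-s intervals, last minus first.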
GLA inh pH 4.5: inhibitors of human alpha-galactosidase A at pH 4.5; purified enzyme, 4-MU-alpha-Gal fluorescence, pH 4.5; activity change, negative = inhibition, % at 105 µM; 230,000 tested, under 10 active; AID 1467;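 also: 0% = full activity with enzyme and -100% = basal without enzyme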
Target sequence (P06280 whole entry, looked up): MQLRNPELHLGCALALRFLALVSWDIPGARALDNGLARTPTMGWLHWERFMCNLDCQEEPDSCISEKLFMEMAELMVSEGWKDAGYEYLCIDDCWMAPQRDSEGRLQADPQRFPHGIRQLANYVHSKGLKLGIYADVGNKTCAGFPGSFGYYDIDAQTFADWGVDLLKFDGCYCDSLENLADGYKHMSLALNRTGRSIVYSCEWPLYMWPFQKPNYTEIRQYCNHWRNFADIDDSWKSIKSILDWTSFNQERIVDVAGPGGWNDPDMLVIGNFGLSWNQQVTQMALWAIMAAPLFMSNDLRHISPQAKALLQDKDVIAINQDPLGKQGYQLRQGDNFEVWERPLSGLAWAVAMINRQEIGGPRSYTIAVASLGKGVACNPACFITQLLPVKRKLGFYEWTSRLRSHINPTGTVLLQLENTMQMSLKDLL
GLA spleen mod: inhibitors or activators of human alpha-galactosidase in spleen homogenate; actives 0.008% (n = 240,000); P06280; Potency, µM (doses to about 80 µM), for inactives: top-dose activity change, negative = inhibition, most hits filed as inhibitors; AID 2107; human spleen homogenate, 4MU-alpha-Gal fluorescence, 40 min;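 also: potency is read from the fitted curve at half-maximal effect; 0% = enzyme with vehicle and -100% = no enzyme basal signal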
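qHTS titration in buffer at pH 5.0. Alpha-galactosidase activity in spleen homogenate was measured via 4-methylumbelliferone release from 1 mM fluorogenic substrate after 40 min at 37C and a pH 10 stop. AC50 came from Hill fits of control-normalized data.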
12-hLO inh: 12-hLO (ALOX12) enzyme inhibition; P18054; purified 12-hLO, xylenol orange hydroperoxide absorbance; Potency, µM (series often up to 57.1 µM), for inactives: top-dose activity change, negative = inhibition, usual class: inhibitors; actives 0.12% (n = 150,000); AID 1452; also: potency is read from the fitted curve at half-maximal effect; nearly all actives have a fitted effect of over 55% in size
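Lipoxygenase turnover measured by absorbance at 573 and 405 nm after Fe-XO development. Human 12hLO 150 nM, arachidonate 40 uM, pH 7.0 Hepes buffer with detergent; 15 min compound preincubation, 30 min reaction.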
ALDH1A1 block: ALDH1A1 (human) enzyme inhibition | P00352 | Purified ALDH1A1, NADH fluorescence, propionaldehyde substrate | Potency, µM (titrated, usually from 75.3 µM), inactives show at the highest dose activity, negative = inhibition, most hits filed as inhibitors | actives 7.3% (n = 220,000) | AID 1030; active = well fitted inhibition curve with a large enough effect, not every such curve was filed as active; inconclusive = small, poorly fitted or top-dose-only effect, or another doubt; inactive = no such curve, though single readings can be large or run the other way;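 also: potency is read from the fitted curve at half-maximal effect; plate controls were no enzyme wells and a reference inhibitor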
* hit, by the source's call; u = inconclusive; x = not tested or not shown; [ ] = remark or other dose. Unless noted, calls follow the shape of the dose curve; as a rule, active = well fitted curve in the direction sought with a large enough effect; inconclusive = small, poorly fitted or top-dose-only effect, or another doubt; inactive = no such curve, though single readings can be large; an effect the other way counts as inactive or inconclusive. Unless noted, % is scaled to controls: 0 for no effect and ±100 for the full control effect.

SMILES	PNC inhibitor	HPGD block	GLA inh pH 4.5	GLA spleen mod	12-hLO inh	ALDH1A1 block
Cc1cc(C)cc(NC2=NCC(=O)N2Cc2ccccc2)c1	-5	-7%	-2	-16%	4%	1%
Cc1cc(NC(=O)CSc2nc3c(sc4ccccc43)c(=O)n2CCCN2CCOCC2)n[nH]1	-83*	-9%	2	1%	1%	5%
CCCNC(=O)c1ccccc1NC(=O)CN(c1ccccc1)S(=O)(=O)N(C)C	x	x	1	8%	x	4%
COc1cc(C=C2C(=O)c3ccccc3C2=O)ccc1O	x	x	-6	4%	x	u
O=C1NCCCC2c3c(cc(Br)c(O)c3Br)OC12N1CCOCC1 (stereo not given)	-2	32µM*	7	9%	-5%	3.2µM*
CCN(CC)C(=O)c1sc(NC(=O)c2ccc(C)c([N+](=O)[O-])c2)c(C#N)c1C	u	28µM*	-4	-7%	0%	-1%
c1ccc2c(c1)CCN(Cc1nnnn1Cc1ccc3c(c1)OCO3)C2	u	-5%	3	4%	-7%	u
COc1ccc(S(=O)(=O)Nc2cc(C(=O)NC(C)C)ccc2N2CCOCC2)cc1	-5	-24%	0	-1%	6%	0.79µM*
Cc1cccc(C)c1OC(=O)CCN1C(=O)C2C3C=CC(C4CC34)C2C1=O (stereo not given)	x	x	3	0%	x	u
Oc1ccccc1C(=S)N1CCCCC1	-5	14µM*	7	0%	-4%	u
COc1ccc(C(=O)COC(=O)CN2C(=O)C3C4C=CC(C5CC45)C3C2=O)cc1 (stereo not given)	-12	-11%	2	-3%	-1%	13µM*
COc1ccccc1C(=O)COC(=O)c1ccc(N(C)C)cc1	x	x	-7	3%	x	u
Nc1nc(SCC(=O)N2CCc3ccccc32)[nH]c(=O)c1-c1ccccc1	-107*	-15%	-11	3%	3%	u
O=[N+]([O-])c1ccc(C(=S)N2CCN(Cc3ccccc3)CC2)cc1	-27	-22%	-8	-9%	2%	14µM*
CN1CCN(c2ccccc2NC(=O)c2ccc(F)cc2)CC1	x	x	2	8%	x	x
C[C@@H]1C[C@H](C)CN(S(=O)(=O)c2cc(Cl)c(Oc3ccc([N+](=O)[O-])cc3Cl)c(Cl)c2)C1	x	-1%	x	x	3%[11.4 µM]	-6%[13.5 µM]
CCOc1ccccc1CNC(=O)c1cc2oc3ccccc3c2n1C	22	u	6	-18%	3%	u
N#CC1=C(N)C(C#N)(C#N)C(c2ccncc2)C2CN(C(=O)OCc3ccccc3)CC=C12 (stereo not given)	-119*	-9%	2	5%	-1%	u
CSc1nnc2c3cc(C)ccc3n(Cc3ccccc3)c2n1	-6	u	-4	7%	-5%	14µM*
CN1CCN(C(=O)CCc2nc3ccccc3n2-c2ccccc2)CC1	u	-14%	-6	10%	0%	7%
COc1cccc(CNC(=O)CN(C)S(=O)(=O)c2cccc3cccnc23)c1	x	x	4	-3%	x	x
O=C(O)CSc1nnc(COc2ccc([N+](=O)[O-])cc2)n1-c1ccccc1	x	x	-1	-1%	x	20µM*
Cn1c(-c2ccccc2)cnc1SCC(=O)N1CCCc2ccccc21	u	-13%	6	-6%	0%	10µM*
COc1ccc(C(=O)Oc2cccnc2)cc1OC	28	-10%	3	3%	1%	10µM*
COc1ccc(NC(=O)c2ccccc2[N+](=O)[O-])cc1	-1	-10%	3	-3%	-2%	-12%
SMILES	PNC inhibitor	HPGD block	GLA inh pH 4.5	GLA spleen mod	12-hLO inh	ALDH1A1 block
Clc1ccccc1Nc1ncnc2c1nnn2Cc1ccccc1	u	22µM*	-12	3%	-9%	u
Cc1ccc(-c2n[nH]c(=O)c3ccccc23)cc1S(=O)(=O)NCCN1CCOCC1	-24	13µM*	-4	-3%	-2%	2%
C/C(=C\C(=O)c1ccc(Cl)cc1Cl)N(C)C	x	x	0	-5%	x	5.6µM*
Cc1cccc(N=C/C(C(=O)C(F)(F)F)=C(\O)c2ccco2)c1	u	0%	4	-3%	0%	-1%
CC(C)NC(=O)N1CCC2(CC1)CCN(C(=O)c1csnn1)CC2	x	-1%	x	13%	-2%	2%
Cc1ccc2cc(CN(C(=O)c3cccs3)c3ccccc3)c(=O)[nH]c2c1	x	x	1	5%	x	x
O=C(O)c1cccc(CN2CCCCC2)c1	x	-9%	x	x	3%[11.4 µM]	15%[13.5 µM]
O=C(CSc1nnc(COc2cccc3cccnc23)o1)N1CCc2ccccc21	u	-12%	-7	3%	-2%	14µM*
COCCNc1nc(-c2ccoc2)nc2ccccc12	x	x	x	-10%	x	-12%
CCOCCn1c(-c2ccc(OC)cc2)nc2ccccc21	-106*	-8%	-10	3%	0%	-12%
COc1n[nH]c(C(=O)Nc2nc3ccccc3s2)c1[N+](=O)[O-]	x	x	2	-2%	x	-12%
Cc1[nH]c(=S)c(C#N)c(C)c1Cc1ccccc1	x	x	0	-18%	x	x
N#Cc1c(NC(=O)CCC(=O)O)sc2c1CCCCC2	x	x	6	4%	x	14µM*
O=C(NCc1ccco1)c1ccc2ccccc2c1	u	32µM*	4	2%	-5%	1%
C=CCc1cc(C=O)cc(OCC)c1OCc1ccc(Cl)cc1	61	-8%	-5	12%	-4%	-7%
Cc1ccc(/C=N/NC(=O)c2cccnc2)o1	x	x	-10	2%	x	-23%
COc1ccc(-c2nn(CCC#N)cc2/C=N/O)cc1OC	x	x	-4	7%	x	18µM*
O=C(c1nnsc1S(=O)(=O)c1ccc(Cl)cc1)N1CCOCC1	x	x	-3	-3%	x	2.8µM*
CCC(=O)NC(=S)Nc1cccc(NC(=O)c2ccccc2)c1	x	x	1	-9%	x	-8%
O=C(CCS(=O)(=O)c1cccc2nonc12)NCCc1ccccc1	u	-8%	-2	-18%	-10%	22µM*
O=C(/C=C/c1ccccc1)c1ccc(O[C@H]2OC(CO)C(O)C(O)C2O)cc1O (stereo not given in full)	x	-7%	-7	13%	-11%	-5%

Compound activity (PubChem)
